From PubChem BioAssay
IL-1B inflam inh = inhibitors of inflammasome signaling (IL-1 beta secretion) | activity change, % at 57.5 µM | hit rate 4.7% among 360,000 | THP-1 LPS/ATP IL-1B secretion, AlphaLISA, 16 h; hits give low values; in the data active = activity change below about -50%; inconclusive = mostly about -30% to -49%
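Secreted IL-1B measured by AlphaLISA bead assay after 16 h compound exposure of THP-1 cells; compounds (final up to 57.5 uM) added 1 h before LPS (250 ng/mL) and ATP (1.25 mM) stimulation; lower signal means less secretion.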
ELG1 DNA repair = blocks ELG1-dependent DNA repair in HEK293T cells | hit rate 2.3% among 330,000 | HEK293T ELG1-luciferase reporter, luminescence, 16 h; DNA damage induced by 5-fluorouridine | Potency, µM (doses to about 46.1 µM), most hits filed as inhibitors; note: nearly all actives have a fitted effect of over 55% in size
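In this reporter screen, reduction of luminescence relative to DMSO vehicle indicated activity. Compounds and 5-fluorouridine were added together to 2,000 cells per well, incubated for 16 hr at 37 °C, then developed with ONE-Glo.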
TDP1 cell CPT = DT40-hTDP1 cell growth loss with CPT | chicken DT40 Tdp1-/-;hTDP1 cells + 20 nM CPT, ATP luminescence, 48 h | Potency, µM (highest dose often 46.2 µM), hits mostly inhibitors | hit rate 12% among 420,000; note: nearly all actives have a fitted effect of over 55% in size
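Cell growth measured by CellTiter-Glo luminescence after a minimum 48 h, 37 C compound exposure with 20 nM CPT in Tdp1-knockout DT40 cells stably expressing hTDP1, seeded 400/well; qHTS titration format.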
Gal4-VP16 FLuc = Gal4-VP16 reporter inhibition counter-screen; Drosophila S2 Gal4-VP16 UAS-luciferase, luminescence, 20 h; Potency, µM (top dose mostly 53.6 µM), usual class: inhibitors; hit rate 3.5% among 310,000;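 note: Gal4-VP16 expression switched on by copper sulfate through the metallothionein promoter; nearly all actives have a fitted effect of over 50% in size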
TDP1 cell noCPT = qHTS for Inhibitors of human tyrosyl-DNA phosphodiesterase 1 (TDP1): qHTS in cells in absence of CPT | DT40 Tdp1-/- hTDP1 cells, no CPT, ATP luminescence, 48 h | Potency, µM (highest dose often 46.2 µM), most hits filed as inhibitors | hit rate 15% among 420,000 | AID 686978, 2013; note: nearly all actives have a fitted effect of over 55% in size
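Chicken DT40 Tdp1-/- cells stably complemented with human TDP1 were seeded at 400 cells/well with DMSO in place of 20 nM camptothecin. After compound pinning, cells grew at least 48 hr at 37 °C; viability read by CellTiter-Glo luminescence.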
RORg inh = inhibitors of mouse ROR gamma transcriptional activity; Potency, µM (titrated, usually from 53.6 µM), most hits filed as inhibitors; Drosophila S2 Gal4-RORgamma UAS-luciferase reporter, 20 h; AID 2551; hit rate 5.4% among 310,000; P51450; note: nearly all actives have a fitted effect of over 60% in size
Target sequence (P51450 whole entry, looked up, the tested form may be a part): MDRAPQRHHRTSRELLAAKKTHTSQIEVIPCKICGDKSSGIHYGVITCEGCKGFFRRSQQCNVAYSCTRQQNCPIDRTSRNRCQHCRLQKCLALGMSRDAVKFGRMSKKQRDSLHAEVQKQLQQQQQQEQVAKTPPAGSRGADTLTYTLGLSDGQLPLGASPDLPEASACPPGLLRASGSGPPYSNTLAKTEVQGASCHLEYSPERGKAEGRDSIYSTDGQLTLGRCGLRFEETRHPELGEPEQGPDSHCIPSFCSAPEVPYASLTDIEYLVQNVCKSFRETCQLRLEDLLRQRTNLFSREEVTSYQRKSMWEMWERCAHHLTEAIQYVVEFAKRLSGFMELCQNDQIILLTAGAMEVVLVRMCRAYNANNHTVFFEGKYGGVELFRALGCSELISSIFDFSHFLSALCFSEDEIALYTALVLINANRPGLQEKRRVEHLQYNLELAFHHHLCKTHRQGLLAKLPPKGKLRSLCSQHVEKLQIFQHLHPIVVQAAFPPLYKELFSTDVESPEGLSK
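Using a luciferase readout, inhibitors were identified by reduced reporter activity in Drosophila cells coexpressing a copper-inducible Gal4–ROR gamma fusion and UAS-driven Photinus luciferase, incubated 20 hr after 700 uM copper sulfate.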
Hits are given with their value; [ ] = remark or other dose. Only some compounds are listed: those with a hit (about 21% of all), similar ones and a draw of the others. Unless noted, calls come from the whole dose curve; as a rule, active = well fitted curve in the direction sought with a large enough effect; inconclusive = small, poorly fitted or top-dose-only effect, or another doubt; inactive = no such curve, though single readings can be large; an effect the other way counts as inactive or inconclusive.

How did COc1ccc(-c2nc3c(c4c2CC(C)OC4)CN(CCC(C)C)CC3)cc1 (stereo not drawn) do in these assays?
Gal4-VP16 FLuc: inactive[10 µM]; RORg inh: inactive[10 µM]

How did CNC(=S)Nc1ccc2nc(C)oc2c1 do in these assays?
IL-1B inflam inh: inactive; ELG1 DNA repair: inconclusive; TDP1 cell CPT: inactive; Gal4-VP16 FLuc: inactive; TDP1 cell noCPT: inactive; RORg inh: inactive

How did Nc1ccn([C@@H]2O[C@H](C(=O)Nc3ccc(Oc4ccccc4)nc3)[C@@H](O)[C@H]2O)c(=O)n1 do in these assays?
IL-1B inflam inh: inactive; TDP1 cell CPT: inactive; TDP1 cell noCPT: inactive

How did COc1ccc(Cl)cc1S(=O)(=O)N(C)CC(=O)NCc1ccccn1 do in these assays?
IL-1B inflam inh: inactive; ELG1 DNA repair: inactive; TDP1 cell CPT: inactive; Gal4-VP16 FLuc: inactive; TDP1 cell noCPT: inactive; RORg inh: inactive

How did COc1ccc(NC(C)=O)cc1S(=O)(=O)Nc1ccc2c(c1)OCCO2 do in these assays?
IL-1B inflam inh: inactive; ELG1 DNA repair: inconclusive; TDP1 cell CPT: inactive; Gal4-VP16 FLuc: inactive; TDP1 cell noCPT: inactive; RORg inh: inactive

How did CCO/C=C/C(O)(CNC(=O)c1ccc(C(C)(C)C)cc1)C(F)(F)F (stereo not drawn) do in these assays?
IL-1B inflam inh: inactive; ELG1 DNA repair: inactive; TDP1 cell CPT: inconclusive; Gal4-VP16 FLuc: 20µM; TDP1 cell noCPT: 16.4µM; RORg inh: inactive

How did COCCN(Cc1cc2cc(C)ccc2nc1Cl)C(=O)Nc1ccccc1C do in these assays?
IL-1B inflam inh: -70; ELG1 DNA repair: inconclusive; TDP1 cell CPT: 16µM; Gal4-VP16 FLuc: inactive; TDP1 cell noCPT: 16µM; RORg inh: inactive

What do the screens show for `COc1ccc(CNC(=O)C(CC(C)C)NS(=O)(=O)c2ccc3c(c2)CCN3C(C)=O)cc1` (stereo not drawn)?
TDP1 cell CPT: inactive; TDP1 cell noCPT: inactive

What do the screens show for `Cc1cc(Cl)ccc1NC(=O)CSc1nc2c(c(=O)[nH]1)CCC2`?
TDP1 cell CPT: inactive; TDP1 cell noCPT: inactive

How did NC(=O)CC(NC(=O)Cc1ccc(Br)cc1)c1ccc(NC2CCCCCC2)c([N+](=O)[O-])c1 (stereo not drawn) do in these assays?
IL-1B inflam inh: inconclusive; ELG1 DNA repair: inconclusive; TDP1 cell CPT: 18.4µM; Gal4-VP16 FLuc: inactive; TDP1 cell noCPT: inconclusive; RORg inh: inactive

Results for CC1CCC2(CC1)NC(=O)N(NC(=O)c1cc3ccccc3o1)C2=O (stereo not drawn) ?
IL-1B inflam inh: inactive; ELG1 DNA repair: inactive; TDP1 cell CPT: inactive; TDP1 cell noCPT: inactive

Results for CCN(CC)c1cc(C)c2ccccc2n1 ?
IL-1B inflam inh: inactive; ELG1 DNA repair: inactive; TDP1 cell CPT: inactive; Gal4-VP16 FLuc: inactive; TDP1 cell noCPT: inactive; RORg inh: inactive

How did CC(C)C(NC(=O)c1cccc(S(=O)(=O)N2CCOCC2)c1)C(=O)NCc1ccc(Cl)cc1 (stereo not drawn) do in these assays?
IL-1B inflam inh: inactive; ELG1 DNA repair: inactive; TDP1 cell CPT: inconclusive; TDP1 cell noCPT: inconclusive

Results for COc1ccc(OCCN2CCC(C(=O)NC(c3ccc(OC)cc3)c3ccccn3)CC2)cc1 (stereo not drawn) ?
IL-1B inflam inh: inactive; TDP1 cell CPT: inactive; TDP1 cell noCPT: inactive

What do the screens show for `COc1cccc(C(=O)N(Cc2nc(-c3ccc(C)cc3)no2)C(C)C)c1`?
IL-1B inflam inh: inactive; ELG1 DNA repair: inactive; TDP1 cell CPT: 18.4µM; Gal4-VP16 FLuc: inactive[0.365 µM]; TDP1 cell noCPT: inconclusive; RORg inh: inactive

What do the screens show for `c1ccc2c(Nc3nc(N4CCOCC4)c4ccccc4n3)cccc2c1`?
IL-1B inflam inh: -109; ELG1 DNA repair: 23µM; TDP1 cell CPT: 13µM; Gal4-VP16 FLuc: inconclusive; TDP1 cell noCPT: 23µM; RORg inh: inactive

Results for Cc1ccc(C(=O)NCCc2nnc3ccc(SCC(=O)N4CCCCC4)nn23)cc1 ?
IL-1B inflam inh: inactive; ELG1 DNA repair: inactive; TDP1 cell CPT: inactive; Gal4-VP16 FLuc: inactive; TDP1 cell noCPT: inactive; RORg inh: inactive

What do the screens show for `COc1ccc(Br)cc1CNC(=O)c1cc2ccccn2n1`?
TDP1 cell CPT: 16.4µM; TDP1 cell noCPT: inconclusive

Results for Cc1cc(C)c2[nH]c(=O)c(CN(Cc3cccs3)C(=S)NCC3CCCO3)cc2c1 (stereo not drawn) ?
IL-1B inflam inh: inactive; ELG1 DNA repair: 25.9µM; TDP1 cell CPT: inconclusive; Gal4-VP16 FLuc: inactive; TDP1 cell noCPT: 20.6µM; RORg inh: inconclusive

Results for COc1ccc(N2CCN(C(=O)C3CCN(S(=O)(=O)c4ccc5c(c4)oc(=O)n5C)CC3)CC2)cc1 ?
IL-1B inflam inh: inactive; ELG1 DNA repair: inactive; TDP1 cell CPT: inconclusive; Gal4-VP16 FLuc: inactive; TDP1 cell noCPT: 9.2µM; RORg inh: inactive

Results for COc1ccc(CCNC(=O)CCCn2c(=O)c3ccccc3n(Cc3ccccc3)c2=O)cc1OC ?
TDP1 cell CPT: inconclusive; TDP1 cell noCPT: 16µM

Results for COc1ccc(Cc2nnc(NC(=O)c3ccccc3F)s2)cc1 ?
IL-1B inflam inh: inactive; ELG1 DNA repair: inactive; TDP1 cell CPT: inactive; Gal4-VP16 FLuc: inactive; TDP1 cell noCPT: inconclusive; RORg inh: inconclusive

What do the screens show for `O=C(NNS(=O)(=O)c1ccccc1)c1csc(-c2cccnc2)n1`?
IL-1B inflam inh: inactive; ELG1 DNA repair: 11.6µM; TDP1 cell CPT: inactive; Gal4-VP16 FLuc: inactive; TDP1 cell noCPT: inconclusive; RORg inh: inactive

How did Cc1ccc(C(=O)Oc2oc(-c3ccco3)nc2C=Nc2ccccc2)cc1 do in these assays?
ELG1 DNA repair: inconclusive; Gal4-VP16 FLuc: inactive; RORg inh: inactive

What do the screens show for `O=C(NCc1ccco1)c1cccc(-c2cncc3nccn23)c1`?
IL-1B inflam inh: inactive; TDP1 cell CPT: inconclusive; TDP1 cell noCPT: inactive

How did COc1ccc(CCC(=O)NNC(=O)Nc2ccc(C(C)C)cc2)cc1 do in these assays?
IL-1B inflam inh: inactive; ELG1 DNA repair: inactive; TDP1 cell CPT: inactive; Gal4-VP16 FLuc: inactive; TDP1 cell noCPT: inactive; RORg inh: inactive

What do the screens show for `COc1cccc(CN2CC(C(=O)N(C)Cc3ccc(C)cc3)CCC2=O)c1` (stereo not drawn)?
IL-1B inflam inh: inactive; ELG1 DNA repair: inconclusive; TDP1 cell CPT: inactive; Gal4-VP16 FLuc: inactive; TDP1 cell noCPT: inactive; RORg inh: inactive

How did COc1ccc2cc3cc(C(=O)NCC4CCCO4)oc3nc2c1 (stereo not drawn) do in these assays?
IL-1B inflam inh: -56; ELG1 DNA repair: inactive; TDP1 cell CPT: inactive; Gal4-VP16 FLuc: inactive; TDP1 cell noCPT: inactive; RORg inh: inactive

Results for CCOc1cc(CNCCCN2CCOCC2)ccc1OCC(=O)Nc1cccc2ccccc12 ?
IL-1B inflam inh: inactive; ELG1 DNA repair: inactive; TDP1 cell CPT: 23.1µM; Gal4-VP16 FLuc: inactive; TDP1 cell noCPT: 3.66µM; RORg inh: inactive

What do the screens show for `N/C(=N\OC(=O)c1ccc2c(c1)OCO2)c1ccncc1`?
IL-1B inflam inh: -53.5; ELG1 DNA repair: inconclusive; TDP1 cell CPT: inactive; Gal4-VP16 FLuc: inconclusive; TDP1 cell noCPT: inactive; RORg inh: 10µM
